# Measurements as given in the supplement of paper PMC4709259.
# Structures can show the parent of a compound that is named as a salt. ± gives the standard deviation.
# How the values were obtained:
# Jurkat [1] = experiment: mean cell size (FSC-A) relative to DMSO control (fraction of control); higher = larger cells; conditions: 48 h
# Summary of the method: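 Jurkat cells at 600 cells/µl were incubated for 1 h and then treated for 48h with the Enzo Screen-Well FDA Approved Drug Library v2.0 at 25µM, with DMSO at 0.9% (v/v) final. Compounds that reduced counts below 20% of controls were retested in 10-fold dilutions down to 25nM. Cell count and mean cell size, taken as forward scatter area, were measured by flow cytometry relative to solvent-only controls. Each plate carried 6-12 controls, and values are means of 3 biological replicates.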
# Jurkat [2] = experiment: cell count relative to DMSO control (fraction of control); higher = more cells (less growth inhibition); conditions: 48 h
SMILES,mean cell size (Jurkat [1]),cell count (Jurkat [2])
NC[C@@H]1O[C@H](O[C@H]2[C@@H](O)[C@H](O[C@@H]3[C@@H](O)[C@H](N)C[C@H](N)[C@H]3O[C@H]3O[C@H](CN)[C@@H](O)[C@H](O)[C@H]3N)O[C@@H]2CO)[C@H](N)[C@@H](O)[C@@H]1O [Neomycin Sulfate] (concentration: 25 µM),0.935 ± 0.018,0.944 ± 0.038
CC(=O)NO [Acetohydroxamic Acid] (concentration: 25 µM),1.02 ± 0.059,0.755 ± 0.016
CC1=Nc2ccc(Cl)cc2S(=O)(=O)N1 [Diazoxide] (concentration: 25 µM),1.01 ± 0.064,0.916 ± 0.04
CC(C)NCC(O)c1cc(O)cc(O)c1 (stereo unspecified) [Metaproterenol Hemisulfate (Orciprenaline)] (concentration: 25 µM),1.1 ± 0.033,0.895 ± 0.04
NC[C@H]1O[C@H](O[C@H]2[C@H](O)[C@@H](O[C@H]3O[C@H](CO)[C@@H](O)[C@H](N)[C@H]3O)[C@H](N)C[C@@H]2N)[C@H](N)C[C@@H]1O [Tobramycin] (concentration: 25 µM),1.01 ± 0.054,0.65 ± 0.082
O=c1[nH]c(=O)n([C@H]2C[C@H](O)[C@@H](CO)O2)cc1I [Idoxuridine] (concentration: 25 µM),1.05 ± 0.019,0.235 ± 0.062
CC=CC1=C(C(=O)O)N2C(=O)[C@@H](NC(=O)[C@H](N)c3ccc(O)cc3)[C@H]2SC1 [Cefprozil] (concentration: 25 µM),0.951 ± 0.035,1.06 ± 0.035
CN1CCC[C@@H]1CCO[C@](C)(c1ccccc1)c1ccc(Cl)cc1 [Clemastine Fumarate] (concentration: 25 µM),0.985 ± 0.024,0.24 ± 0.04
COc1cccc2c1C(=O)c1c(O)c3c(c(O)c1C2=O)C[C@@](O)(C(=O)CO)C[C@@H]3O[C@H]1C[C@H](N)[C@@H](O)[C@H](C)O1 [Epirubicin·HCl] (concentration: 250 nM),1.42 ± 0.022,0.206 ± 0.052
CC(C)(C(=O)O)c1ccc(C(O)CCCN2CCC(C(O)(c3ccccc3)c3ccccc3)CC2)cc1 (stereo unspecified) [Fexofenadine·HCl] (concentration: 25 µM),0.996 ± 0.041,0.725 ± 0.024
O=C1[C@H](CC[C@H](O)c2ccc(F)cc2)[C@@H](c2ccc(O)cc2)N1c1ccc(F)cc1 [Ezetimibe] (concentration: 25 µM),1.03 ± 0.022,0.639 ± 0.061
CN(C)CC(c1ccc(O)cc1)C1(O)CCCCC1 (stereo unspecified) [Desvenlafaxine Succinate Hydrate] (concentration: 25 µM),0.993 ± 0.027,0.64 ± 0.09
CC(C)(O/N=C(\C(=O)N[C@@H]1C(=O)N2C(C(=O)[O-])=C(C[n+]3ccccc3)CS[C@H]12)c1csc(N)n1)C(=O)O [Ceftazidime] (concentration: 25 µM),0.958 ± 0.011,0.884 ± 0.095
NS(=O)(=O)c1cc(C(=O)O)c(NCc2ccco2)cc1Cl [Furosemide] (concentration: 25 µM),0.932 ± 0.034,0.249 ± 0.11
NCCCC[C@H](N[C@@H](CCc1ccccc1)C(=O)O)C(=O)N1CCC[C@H]1C(=O)O [Lisinopril·2H2O] (concentration: 25 µM),0.955 ± 0.022,0.884 ± 0.075
CCCSc1ccc2[nH]c(NC(=O)OC)nc2c1 [Albendazole] (concentration: 2.5 µM),1.32 ± 0.11,0.209 ± 0.012
CC(=O)OCC(CCn1cnc2cnc(N)nc21)COC(C)=O [Famciclovir] (concentration: 25 µM),0.925 ± 0.053,0.465 ± 0.18
CC(COc1ccccc1)N(CCCl)Cc1ccccc1 (stereo unspecified) [Phenoxybenzamine·HCl] (concentration: 25 µM),0.965 ± 0.021,0.746 ± 0.08
C[N+](C)(C)C[C@H](O)CC(=O)[O-] [Levocarnitine] (concentration: 25 µM),0.938 ± 0.013,1.01 ± 0.099
CC(N)C12CC3CC(CC(C3)C1)C2 (stereo unspecified) [Rimantadine·HCl] (concentration: 25 µM),1.02 ± 0.055,0.697 ± 0.067
CCOc1nc2cccc(C(=O)O)c2n1Cc1ccc(-c2ccccc2-c2nnn[nH]2)cc1 [Candesartan] (concentration: 25 µM),1.01 ± 0.042,0.901 ± 0.11
O=C(c1ccccc1)c1ccc2n1CCC2C(=O)O (stereo unspecified) [Ketorolac Tromethamine] (concentration: 25 µM),0.907 ± 0.024,0.934 ± 0.038
CCC(=O)O[C@]1(C(=O)CCl)[C@@H](C)C[C@H]2[C@@H]3C[C@H](F)C4=CC(=O)C=C[C@]4(C)[C@@]3(F)[C@@H](O)C[C@@]21C [Halobetasol Propionate] (concentration: 25 µM),0.971 ± 0.034,0.883 ± 0.12
